Source: PubChem BioAssay (National Center for Advancing Translational Sciences (NCATS))
IMPase Li cell: membrane-permeable IMPase blocker, potentiated with lithium; CHO-M1 cells, IP1 TR-FRET (IP-One), carbachol + lithium; Potency, µM (doses to about 59.4 µM), without a hit: at the highest dose activity, negative = IMPase inhibition, actives largely listed as inhibitors; 210,000 tested, 0.35% active; AID 1457;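 note: IP1 builds up when IMPase is blocked and the TR-FRET signal falls; potency is the fitted concentration of half-maximal effect; plate controls were basal vehicle for no effect and high inhibitor control for full effect; nearly all actives have a fitted effect of over 50% in size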
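Test compounds were applied to CHO-M1 cells previously cultured for 16–30 h at 2000 per well. A small lithium amount accompanied them; after 30 min at 37C, IP1 was quantified by TR-FRET.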
HPGD inh: blocks human HPGD enzyme activity; P15428; purified HPGD, NADH fluorescence kinetic, PGE2 substrate; Potency, µM, for the others: at the highest dose activity change, negative = inhibition, most hits filed as inhibitors; 150,000 tested, 4.3% active; active = well fitted inhibition curve with a large enough effect, not every such curve was filed as active; inconclusive = small, poorly fitted or top-dose-only effect, or another doubt; inactive = no such curve, though single readings can be large or run the other way; note: potency is the fitted concentration of half-maximal effect
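NADH formation kinetics: reaction with 30 uM PGE2 and 1 mM NAD+ (final), 20 nM enzyme, Tris-HCl pH 8 with Tween 20, after 15 min compound preincubation at room temperature. Fluorescence change, last versus first of five reads.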
ALDH1A1 inh: ALDH1A1 (human) enzyme inhibition; Purified ALDH1A1, NADH fluorescence, propionaldehyde substrate; Potency, µM (doses to about 75.3 µM), for inactives: at the highest dose activity, negative = inhibition, usual class: inhibitors; 220,000 tested, 7.3% active; active = well fitted inhibition curve with a large enough effect, not every such curve was filed as active; inconclusive = small, poorly fitted or top-dose-only effect, or another doubt; inactive = no such curve, though single readings can be large or run the other way;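 note: potency is the fitted concentration of half-maximal effect; plate controls were no enzyme wells and a reference inhibitor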
Target sequence (P00352 whole entry, looked up): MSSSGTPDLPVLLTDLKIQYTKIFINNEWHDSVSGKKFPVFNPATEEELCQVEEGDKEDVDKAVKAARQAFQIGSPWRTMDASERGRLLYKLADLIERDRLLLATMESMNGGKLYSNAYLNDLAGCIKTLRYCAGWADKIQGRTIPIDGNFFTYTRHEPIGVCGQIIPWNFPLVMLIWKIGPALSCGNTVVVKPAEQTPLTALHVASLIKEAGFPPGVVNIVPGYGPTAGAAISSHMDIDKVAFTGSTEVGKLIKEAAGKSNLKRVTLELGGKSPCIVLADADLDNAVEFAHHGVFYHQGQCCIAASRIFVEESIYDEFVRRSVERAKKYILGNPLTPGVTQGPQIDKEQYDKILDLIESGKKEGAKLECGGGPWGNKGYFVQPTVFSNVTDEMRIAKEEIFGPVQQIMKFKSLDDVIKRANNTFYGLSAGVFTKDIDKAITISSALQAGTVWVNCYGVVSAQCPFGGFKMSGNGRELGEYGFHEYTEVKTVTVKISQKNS
ALOX12 inhib: inhibitors of human 12-lipoxygenase (ALOX12); P18054; purified 12-hLO, xylenol orange hydroperoxide absorbance; Potency, µM (series often up to 57.1 µM), without a hit: at the highest dose activity change, negative = inhibition, most hits filed as inhibitors; 150,000 tested, 0.12% active; AID 1452; note: potency is the fitted concentration of half-maximal effect; nearly all actives have a fitted effect of over 55% in size
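150 nM 12hLO, 25 mM Hepes pH 7.0 + 0.01% Triton X-100; cpd preinc 15 min RT; 40 uM arachidonic acid, 30 min RT; Fe-XO 30 min; A573/A405 ratio as read-out.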
IMPase cell inh: cell-permeable inhibitors of inositol monophosphatase (IMPase). AID 901. CHO-M1 cells, IP1 accumulation, HTRF TR-FRET ratio. P97697. inhibition (IP1 accumulation), % at 46.1 µM. 120,000 tested, under 10 active; active = well fitted curve in the direction sought with a large enough effect in the signal ratio, not every such curve was filed as active; inconclusive = small, poorly fitted or top-dose-only effect, or a change in a side signal; inactive = no such curve, though single readings can be large or run the other way; the % refers to the signal ratio;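 note: cells stimulated with carbachol in lithium chloride buffer; plate controls were DMSO basal wells for no effect and reference inhibitor wells for full effect; higher means more IMPase inhibition seen as more IP1 and lower FRET ratio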
Target sequence (P97697 whole entry, looked up): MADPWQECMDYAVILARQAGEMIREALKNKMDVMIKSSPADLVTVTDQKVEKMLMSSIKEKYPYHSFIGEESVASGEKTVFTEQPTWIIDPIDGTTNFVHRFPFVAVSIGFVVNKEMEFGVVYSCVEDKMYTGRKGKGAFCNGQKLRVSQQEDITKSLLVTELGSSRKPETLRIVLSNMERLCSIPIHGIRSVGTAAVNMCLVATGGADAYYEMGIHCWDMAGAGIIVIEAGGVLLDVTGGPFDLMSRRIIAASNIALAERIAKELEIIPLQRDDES
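Cellular IMPase inhibition is scored as a rise in cytosolic IP1, detected by competitive TR-FRET between d2-labelled IP1 and a europium anti-IP1 antibody. M1-expressing CHO cells were stimulated with carbachol for 30 min at 37C, with lithium (50 mM LiCl) present in the buffer.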
NPSR antag: neuropeptide S receptor (human) antagonism, cAMP. 220,000 tested, 1% active. Q6W5P4. CHO-NPSR cells, cAMP TR-FRET, antagonist mode. Potency, µM (doses to about 38.3 µM), for the others: at the highest dose activity change, negative = inhibition, usual class: inhibitors; note: potency is the fitted concentration of half-maximal effect; nearly all actives have a fitted effect of over 50% in size
The depositor's hits bear a star; [ ] = dose if it differs, or a comment. In the library only some 8.9% were active in any assay of this set; here they are far more common. Unless noted, calls come from the whole dose curve; as a rule, active = well fitted curve in the direction sought with a large enough effect; inconclusive = small, poorly fitted or top-dose-only effect, or another doubt; inactive = no such curve, though single readings can be large; an effect the other way counts as inactive or inconclusive. Unless noted, % is set by controls: 0 for no effect and ±100 for the full control effect.

`COc1ccc(Br)cc1C(=O)NC(=S)Nc1ccc(Cl)c(C(=O)O)c1` gave IMPase Li cell 4%, ALDH1A1 inh 18µM* and NPSR antag -27%.
For CC[C@@H]1OC(=O)[C@H](C)[C@H](O[C@@H]2C[C@](C)(OC)[C@H](O)[C@H](C)O2)[C@H](C)[C@H](O[C@@H]2O[C@@H](C)C[C@@H](N(C)C)[C@@H]2O)[C@](C)(O)C[C@H](C)[C@@H]2N[C@H](COCCOC)O[C@H]([C@@H]2C)[C@]1(C)O the results were IMPase Li cell 7%, HPGD inh 0%, ALDH1A1 inh 19%[20.9 µM], ALOX12 inhib 0%[25.6 µM] and IMPase cell inh -6[20.6 µM].
Screening CC1CCCN(C(=O)c2ccc3nc[nH]c3c2)C1 (stereo unspecified) returned IMPase Li cell -19%[38.3 µM], HPGD inh 2µM*, ALDH1A1 inh inconclusive, ALOX12 inhib 5%, IMPase cell inh 4 and NPSR antag -10%[46.1 µM].
`N#Cc1c(-c2ccc(F)cc2)cc(-c2ccccc2)nc1SCC(=O)NCC(=O)O` gave ALDH1A1 inh 8.9µM* and NPSR antag -1%.
Cc1ccc(/C=C/C(=O)N2CC(C)CC(C)C2)o1 (stereo unspecified) was read as IMPase Li cell 11%[38.3 µM], HPGD inh inconclusive, ALDH1A1 inh 10µM*, ALOX12 inhib -9%, IMPase cell inh 1 and NPSR antag -21%[46.1 µM].
Screening CC(C)(C)NC(=O)NC(=O)COC(=O)C1=COCCO1 returned IMPase Li cell 11%[38.3 µM], HPGD inh 7%, ALDH1A1 inh 0%, ALOX12 inhib 0%, IMPase cell inh -6 and NPSR antag -10%[46.1 µM].
Screening NS(=O)(=O)c1ccc(CNC(=S)Nc2ccc(F)c(Cl)c2)cc1 returned IMPase Li cell -3%, ALDH1A1 inh -21% and NPSR antag -8%.
Screening CC(C)CCn1c(CN2CCOCC2)nc2c1c(=O)n(C)c(=O)n2C returned IMPase Li cell 30%[38.3 µM], HPGD inh -12%, ALDH1A1 inh 14µM*, ALOX12 inhib 2%, IMPase cell inh 13 and NPSR antag -6%[46.1 µM].
`O=C(NCCc1ccccc1)c1ccc(-c2ccccc2C(F)(F)F)o1` gave IMPase Li cell 11%, HPGD inh inconclusive, ALDH1A1 inh 25µM*, ALOX12 inhib -2% and NPSR antag -6%.
`S=C(Nc1ccc(Oc2ccc(NC(=S)NC3CCCCC3)cc2)cc1)NC1CCCCC1` gave IMPase Li cell -8%, HPGD inh -19%, ALDH1A1 inh -1%, ALOX12 inhib 1.3µM* and NPSR antag 15%.
Screening O=C(CO/N=C/c1ccccc1OC(F)F)NCc1ccco1 returned NPSR antag 22%.
`COc1ccc(-n2c(Cc3cccn3C)nnc2SCC(=O)Nc2cc(Cl)ccc2OC)cc1` gave IMPase Li cell 15%, HPGD inh -12%, ALDH1A1 inh inconclusive, ALOX12 inhib 3%, IMPase cell inh 1 and NPSR antag -48%.
`O=C(c1cc2ccccc2c(=O)o1)N1CCCC1` gave IMPase Li cell 1%, HPGD inh -13%, ALDH1A1 inh -7%, ALOX12 inhib -1% and NPSR antag 6%.
CCC(=O)N1CCN(c2ccc(Cl)cc2NC(=O)Cc2ccccc2)CC1 was read as IMPase Li cell 17%[38.3 µM], HPGD inh -5%, ALDH1A1 inh 5µM*, ALOX12 inhib -2%, IMPase cell inh -3 and NPSR antag -23%[46.1 µM].
`Cc1coc(C)c1C(=O)CC1(O)C(=O)Nc2cc(Cl)cc(Cl)c21` (stereo unspecified) gave IMPase Li cell 4%[38.3 µM], HPGD inh -4%, ALDH1A1 inh 3.2µM*, ALOX12 inhib inconclusive, IMPase cell inh 6 and NPSR antag 0%[46.1 µM].
`COc1ccc(-c2cc(C(=O)OCC(=O)Nc3ccc4c(c3)OCO4)c3ccccc3n2)cc1` gave IMPase Li cell -3%, HPGD inh inconclusive, ALDH1A1 inh inconclusive, ALOX12 inhib -1%, IMPase cell inh -8 and NPSR antag -11%.
For N#Cc1c(-c2ccccc2)cc(-c2ccccc2)nc1SCC(=O)Nc1ccc(Cl)cc1 the results were IMPase cell inh -1.
For Cc1ccc2nc(/C(C#N)=C/c3ccc(-c4cccc([N+](=O)[O-])c4)o3)[nH]c2c1 the results were IMPase Li cell 0%, HPGD inh 25µM*, ALDH1A1 inh inconclusive, ALOX12 inhib 0% and NPSR antag -8%.
Screening CSc1nnc(-c2ccco2)c(-c2ccco2)n1 returned IMPase Li cell 18%[38.3 µM], HPGD inh 8.9µM*, ALDH1A1 inh 3.5µM*, ALOX12 inhib -24%, IMPase cell inh -9 and NPSR antag inconclusive.
`O=C(CS(=O)(=O)c1ccccc1)NC1CCCCC1` gave IMPase Li cell 5%, ALDH1A1 inh 4% and NPSR antag 11%.
`CC(=O)c1cccc(NC(=S)NC(=O)CC(C)C)c1` gave IMPase Li cell 23%[38.3 µM], HPGD inh 16µM*, ALDH1A1 inh 4%, ALOX12 inhib -4%, IMPase cell inh -1 and NPSR antag 2%[46.1 µM].
For COc1ccc(Oc2ccc(N/C=C/C(=O)C(C)(C)C)cc2)cc1 the results were IMPase Li cell 9%, ALDH1A1 inh inconclusive and NPSR antag -30%.
Cc1ccc(S(=O)(=O)C/N=C(/NC(=S)N(c2ccccc2)c2ccccc2)c2ccccc2)cc1 was read as IMPase Li cell 40%[38.3 µM], HPGD inh 32µM*, ALDH1A1 inh 14µM*, ALOX12 inhib inconclusive, IMPase cell inh 4 and NPSR antag 16%[46.1 µM].
Nn1cc(-c2ccccc2)nc1SCC(=O)NCCc1ccccc1 was read as IMPase Li cell 19%, ALDH1A1 inh 3.2µM* and NPSR antag 5%.
For O=[N+]([O-])c1ccc(CN2CCSCC2)cc1 the results were IMPase Li cell 0%, ALDH1A1 inh -13% and NPSR antag 6%.
Screening COc1cc(C(C[N+](=O)[O-])c2c(N)n(C)c(=O)n(C)c2=O)ccc1O (stereo unspecified) returned IMPase Li cell 13%, ALDH1A1 inh -13% and NPSR antag 8%.
For CCOC(=O)c1sc2ncnc(N3CCN(CC)CC3)c2c1C the results were IMPase Li cell -1%, ALDH1A1 inh -6% and NPSR antag 12%.
Screening CC(C(=O)NCC1CCCCC1)N1CCN(S(=O)(=O)c2ccccc2F)CC1 (stereo unspecified) returned IMPase Li cell 9%, ALDH1A1 inh 16µM* and NPSR antag -18%.
For O=C(CN(C(=O)CNS(=O)(=O)c1ccccc1)c1ccc2c(c1)OCCO2)NCc1ccco1 the results were IMPase Li cell 2%[38.3 µM], HPGD inh -5%, ALDH1A1 inh 2%, ALOX12 inhib -1%, IMPase cell inh inconclusive and NPSR antag -2%[46.1 µM].
For O=C(/C=C\Nc1ccc2c(c1)OCO2)c1ccc2c(c1)OCO2 the results were IMPase Li cell 0%, ALDH1A1 inh 6% and NPSR antag 3%.
